Assay results: publication PMC7862700, “An all-to-all approach to the identification of sequence-specific readers for epigenetic DNA modifications on cytosine”

Tests used:
Test in all cases: DAPPL (digital affinity profiling via proximity ligation, sequencing); 10 mM Tris-HCl pH 7.5, 50 mM NaCl, 1 mM DTT, 4% glycerol, room temperature, 30 min; GST-TFs on glutathione beads, 16-mer random dsDNA library, 0.1% formaldehyde crosslink after washing; high values mean tight binding
FEV = target: T1, FEV (Homo sapiens, UniProt Q99581 1-238); settings: protein: recombinant; tags: N-terminal GST; dsDNA, one strand shown
T1 sequence: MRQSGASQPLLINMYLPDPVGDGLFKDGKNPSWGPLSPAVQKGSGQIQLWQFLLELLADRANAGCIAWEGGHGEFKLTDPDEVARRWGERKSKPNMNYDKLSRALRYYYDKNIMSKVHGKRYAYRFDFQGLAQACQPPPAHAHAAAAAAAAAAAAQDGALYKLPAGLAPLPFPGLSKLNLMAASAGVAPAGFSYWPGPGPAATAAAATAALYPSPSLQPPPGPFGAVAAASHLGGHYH
Summary of the method: (§1)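 Yeast served to express human transcription factors as GST fusions, which were then captured on glutathione beads and labelled with DNA barcodes. Pooled with a tag-only sample, they were incubated with 200 nmole of a 16-mer random double-stranded DNA library for 30 min at room temperature in Tris/NaCl/DTT/glycerol buffer, washed, crosslinked with 0.1% formaldehyde, ligated by proximity, amplified by PCR and sequenced. Dividing each hexamer's read frequency for a factor by its frequency for the tag-only sample gives the binding signal.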

ETV5 = ETV5 (Homo sapiens, UniProt P41161 1-510); settings: protein: recombinant; tags: N-terminal GST; dsDNA, one strand shown
Summary of the method: as §1

HSF1 = HSF1 (Homo sapiens, UniProt Q00613 1-529); settings: protein: recombinant; tags: N-terminal GST; chain copies: 3; dsDNA, one strand shown
Summary of the method: as §1

SPIC = target: T2, SPIC (Homo sapiens, UniProt Q8N5J4 1-248); settings: protein: recombinant; tags: N-terminal GST; dsDNA, one strand shown
T2 sequence: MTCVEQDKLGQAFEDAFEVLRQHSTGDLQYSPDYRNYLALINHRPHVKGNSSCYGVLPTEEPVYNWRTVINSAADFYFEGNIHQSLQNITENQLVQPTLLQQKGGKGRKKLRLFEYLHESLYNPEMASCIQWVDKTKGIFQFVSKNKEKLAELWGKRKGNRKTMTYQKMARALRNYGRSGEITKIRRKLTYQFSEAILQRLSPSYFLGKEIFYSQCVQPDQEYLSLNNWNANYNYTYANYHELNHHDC
Summary of the method: as §1

ELF4 = ELF4 (Homo sapiens, UniProt Q99607 1-663); settings: protein: recombinant; tags: N-terminal GST; dsDNA, one strand shown
Summary of the method: as §1

ELK4 = target: T3, ELK4 (Homo sapiens, UniProt P28324-2 1-405); settings: protein: recombinant; tags: N-terminal GST; dsDNA, one strand shown
T3 sequence: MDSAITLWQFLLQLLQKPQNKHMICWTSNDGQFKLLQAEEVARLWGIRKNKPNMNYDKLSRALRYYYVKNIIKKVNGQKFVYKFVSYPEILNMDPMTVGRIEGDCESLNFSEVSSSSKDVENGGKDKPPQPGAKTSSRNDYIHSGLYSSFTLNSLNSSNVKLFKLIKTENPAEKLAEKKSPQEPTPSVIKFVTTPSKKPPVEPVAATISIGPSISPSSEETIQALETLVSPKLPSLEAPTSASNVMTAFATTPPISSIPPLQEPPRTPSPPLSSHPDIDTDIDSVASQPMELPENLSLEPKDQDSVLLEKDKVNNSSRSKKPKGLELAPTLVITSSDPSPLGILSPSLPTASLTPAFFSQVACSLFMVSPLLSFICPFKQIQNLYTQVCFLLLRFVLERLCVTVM
Summary of the method: as §1

ETV2 = target: T4, ETV2 (Homo sapiens, UniProt O00321 1-342); settings: protein: recombinant; tags: N-terminal GST; dsDNA, one strand shown
T4 sequence: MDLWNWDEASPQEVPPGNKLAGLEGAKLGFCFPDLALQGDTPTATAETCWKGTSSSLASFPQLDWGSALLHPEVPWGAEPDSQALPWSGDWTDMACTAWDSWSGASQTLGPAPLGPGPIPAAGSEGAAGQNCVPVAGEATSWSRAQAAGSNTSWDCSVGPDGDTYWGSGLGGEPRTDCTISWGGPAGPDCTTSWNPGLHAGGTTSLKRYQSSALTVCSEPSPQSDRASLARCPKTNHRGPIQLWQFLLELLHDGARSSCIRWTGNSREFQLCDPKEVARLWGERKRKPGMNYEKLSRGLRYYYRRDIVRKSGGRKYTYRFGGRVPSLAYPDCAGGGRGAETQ
Summary of the method: as §1

ELF3 = target: T5, ELF3 (Homo sapiens, UniProt P78545 1-371); settings: protein: recombinant; tags: N-terminal GST; dsDNA, one strand shown
T5 sequence: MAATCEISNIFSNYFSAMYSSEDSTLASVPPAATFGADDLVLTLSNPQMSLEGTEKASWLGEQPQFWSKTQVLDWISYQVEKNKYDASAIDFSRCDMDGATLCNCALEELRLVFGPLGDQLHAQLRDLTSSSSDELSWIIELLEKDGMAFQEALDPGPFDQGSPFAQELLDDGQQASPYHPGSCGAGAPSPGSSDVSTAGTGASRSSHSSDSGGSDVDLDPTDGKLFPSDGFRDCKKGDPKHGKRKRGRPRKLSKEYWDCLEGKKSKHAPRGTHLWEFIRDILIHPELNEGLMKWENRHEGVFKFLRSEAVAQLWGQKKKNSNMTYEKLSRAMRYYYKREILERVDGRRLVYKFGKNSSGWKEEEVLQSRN
Summary of the method: as §1

CRX = CRX (Homo sapiens, UniProt O43186 1-299); settings: protein: recombinant; tags: N-terminal GST; dsDNA, one strand shown
Summary of the method: as §1

Chain of HSF1 (Q00613 whole entry): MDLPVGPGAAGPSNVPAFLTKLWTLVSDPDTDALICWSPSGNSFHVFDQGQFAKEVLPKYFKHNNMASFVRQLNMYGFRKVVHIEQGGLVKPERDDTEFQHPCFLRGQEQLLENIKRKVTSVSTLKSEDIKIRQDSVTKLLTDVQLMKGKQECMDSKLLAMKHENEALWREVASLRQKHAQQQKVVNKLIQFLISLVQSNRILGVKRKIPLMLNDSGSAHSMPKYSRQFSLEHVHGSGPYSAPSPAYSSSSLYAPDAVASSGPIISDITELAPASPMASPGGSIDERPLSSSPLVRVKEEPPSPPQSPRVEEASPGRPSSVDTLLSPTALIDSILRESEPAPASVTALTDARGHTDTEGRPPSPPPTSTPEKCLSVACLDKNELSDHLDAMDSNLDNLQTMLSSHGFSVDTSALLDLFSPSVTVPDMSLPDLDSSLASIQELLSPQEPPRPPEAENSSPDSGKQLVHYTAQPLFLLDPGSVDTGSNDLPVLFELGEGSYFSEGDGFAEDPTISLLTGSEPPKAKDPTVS
Chain of CRX (O43186 whole entry): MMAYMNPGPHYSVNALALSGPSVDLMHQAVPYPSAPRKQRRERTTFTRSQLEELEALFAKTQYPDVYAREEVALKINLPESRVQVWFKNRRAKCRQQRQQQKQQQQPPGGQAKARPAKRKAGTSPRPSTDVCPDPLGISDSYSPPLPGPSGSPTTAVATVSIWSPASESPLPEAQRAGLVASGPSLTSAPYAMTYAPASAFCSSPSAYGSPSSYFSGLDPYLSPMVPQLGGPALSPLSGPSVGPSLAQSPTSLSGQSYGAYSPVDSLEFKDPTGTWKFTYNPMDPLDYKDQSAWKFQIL
Chain of ETV5 (P41161 whole entry): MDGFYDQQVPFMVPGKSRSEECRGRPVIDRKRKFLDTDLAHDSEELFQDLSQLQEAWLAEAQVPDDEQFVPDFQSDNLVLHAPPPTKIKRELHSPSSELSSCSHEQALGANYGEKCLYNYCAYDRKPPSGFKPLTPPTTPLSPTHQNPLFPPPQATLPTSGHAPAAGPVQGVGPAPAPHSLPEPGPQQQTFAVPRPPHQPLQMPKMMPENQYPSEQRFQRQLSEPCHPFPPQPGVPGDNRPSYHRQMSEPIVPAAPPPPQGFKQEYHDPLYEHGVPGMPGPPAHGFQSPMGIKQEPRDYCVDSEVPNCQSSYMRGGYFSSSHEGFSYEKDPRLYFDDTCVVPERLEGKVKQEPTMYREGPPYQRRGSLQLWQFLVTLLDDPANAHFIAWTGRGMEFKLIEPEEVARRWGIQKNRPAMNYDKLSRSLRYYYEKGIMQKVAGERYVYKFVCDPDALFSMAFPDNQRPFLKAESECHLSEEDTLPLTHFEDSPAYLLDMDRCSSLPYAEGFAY
Chain of ELF4 (Q99607 whole entry): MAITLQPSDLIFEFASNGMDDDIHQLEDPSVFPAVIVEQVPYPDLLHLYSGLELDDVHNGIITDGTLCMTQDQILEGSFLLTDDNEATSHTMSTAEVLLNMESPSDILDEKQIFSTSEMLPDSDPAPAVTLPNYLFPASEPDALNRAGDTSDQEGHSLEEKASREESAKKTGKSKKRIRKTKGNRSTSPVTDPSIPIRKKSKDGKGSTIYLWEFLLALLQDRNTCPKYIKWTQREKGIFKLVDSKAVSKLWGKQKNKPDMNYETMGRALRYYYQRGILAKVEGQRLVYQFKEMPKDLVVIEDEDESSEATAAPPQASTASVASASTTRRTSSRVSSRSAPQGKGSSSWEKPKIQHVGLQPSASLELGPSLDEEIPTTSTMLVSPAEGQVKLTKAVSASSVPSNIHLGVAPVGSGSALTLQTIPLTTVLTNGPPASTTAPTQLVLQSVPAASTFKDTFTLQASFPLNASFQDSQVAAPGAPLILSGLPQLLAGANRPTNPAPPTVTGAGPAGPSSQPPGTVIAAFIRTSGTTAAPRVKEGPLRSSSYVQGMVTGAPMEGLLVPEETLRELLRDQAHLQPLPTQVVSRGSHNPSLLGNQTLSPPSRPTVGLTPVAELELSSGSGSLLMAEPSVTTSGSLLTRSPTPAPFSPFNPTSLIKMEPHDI

**Q.** Which binding signal (FEV) does the source give for TAGTTC here?
**A.** Its binding signal is 1.28 fold enrichment (6-mer frequency, TF over GST control).

**Q.** What about the binding signal (ETV5) of the same sequence?
**A.** The binding signal was 1.41 fold enrichment (6-mer frequency, TF over GST control).

**Q.** And the binding signal (HSF1)?
**A.** The binding signal was 1.45 fold enrichment (6-mer frequency, TF over GST control).

**Q.** And the binding signal (SPIC)?
**A.** The binding signal was 1.47 fold enrichment (6-mer frequency, TF over GST control).

**Q.** And the binding signal (ELF4)?
**A.** The binding signal was 1.43 fold enrichment (6-mer frequency, TF over GST control).

**Q.** What about the binding signal (ELK4) of the same sequence?
**A.** The binding signal was 1.49 fold enrichment (6-mer frequency, TF over GST control).

**Q.** What about the binding signal (ETV2) of the same sequence?
**A.** Its binding signal is 1.4 fold enrichment (6-mer frequency, TF over GST control).

**Q.** What about the binding signal (ELF3) of the same sequence?
**A.** Its binding signal is 1.49 fold enrichment (6-mer frequency, TF over GST control).

**Q.** What about the binding signal (CRX) of the same sequence?
**A.** Its binding signal is 1.23 fold enrichment (6-mer frequency, TF over GST control).
